In PubChem BioAssay AID1209 (Sanford-Burnham Center for Chemical Genomics, 2008):
Screen size: about 190,000 compounds; about 810 (0.43%) were called active. Only a selection was taken, and actives are over-represented in it overall. A number with no mark means an inactive call. Rule as the data show it: active = inhibition above about 50%; inactive = the rest.

The molecules below were run against Mannose-6-phosphate isomerase (Homo sapiens) (UniProt P34949) (assay: inhibitors of human PMI, primary screen, biochemical, fluorescence intensity, coupled assay (AID 1209;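 also: plate controls were DMSO vehicle for no effect and wells lacking substrate for full effect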)). Conditions: purified PMI enzyme, at 20 µM, active compounds read high.
Mannose-6-phosphate isomerase (Homo sapiens), sequence (P34949 whole entry, looked up): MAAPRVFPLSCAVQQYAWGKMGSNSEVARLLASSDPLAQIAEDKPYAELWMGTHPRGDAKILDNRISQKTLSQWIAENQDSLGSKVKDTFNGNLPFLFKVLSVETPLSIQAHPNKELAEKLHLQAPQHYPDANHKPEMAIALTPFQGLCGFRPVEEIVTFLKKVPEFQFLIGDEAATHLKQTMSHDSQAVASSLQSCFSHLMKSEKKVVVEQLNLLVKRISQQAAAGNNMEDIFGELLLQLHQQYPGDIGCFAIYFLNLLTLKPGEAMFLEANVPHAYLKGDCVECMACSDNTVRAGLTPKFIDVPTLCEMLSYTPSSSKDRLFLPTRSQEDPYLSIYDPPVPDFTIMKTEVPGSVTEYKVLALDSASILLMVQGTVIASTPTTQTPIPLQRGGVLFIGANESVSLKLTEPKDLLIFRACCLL

SMILES | inhibition
CCOC(=O)NC(=O)COC(=O)CNC(=O)c1cccc(OC)c1 | -0.3%
CC1(C)c2ssc(=S)c2-c2ccccc2N1C(=O)CSC1=NCCS1 | 14.3%
COc1ccc2c(c1OC)C(=O)N(c1nccs1)C2 | 6.6%
O=C(Nc1cccc(-c2nnc(-c3ccccc3)o2)c1)c1ccco1 | 7.4%
Cc1cc(C)n2nc(SCC(=O)c3cc(C)n(CC4CCCO4)c3C)nc2n1 (stereo unspecified) | -13.5%
CCN1C(=O)C(F)(CC)C(=O)c2ccccc21 (stereo unspecified) | 2.2%
O=C(O)c1ccc(/C=C/c2nc3sc4c(c3c(=O)[nH]2)CCC4)cc1 | -3.7%
O=C1COc2ccc(C(=O)c3ccccc3C(=O)O)cc2N1 | -8.8%
CN=c1scc(C)n1/N=C/c1ccc(O)cc1 | 12.4%
CCN(CC)S(=O)(=O)c1cccc(C(=O)N/N=C/c2ccc(O)c(O)c2O)c1 | 77.7% (active)
COc1cc(NC(=S)Nc2cccnc2)cc(OC)c1 | 55.4% (active)
O=c1[nH]c2ccc(N=Cc3c(O)ccc4cc(Br)ccc34)cc2[nH]1 | 64.6% (active)
C#CCOCCOCCOCCNc1nc(N2CCOCC2)nc(N2CCN(C(=O)[C@H](C)n3cc(CCCN=C(N)N)nn3)CC2)n1 | -9.8%
COC(=O)c1cn(C(=O)c2ccc(C)cc2)c2ccccc12 | 12.6%
c1ccc(-c2csc(Nc3ncccn3)n2)cc1 | -2.2%
O=C(NC1CCCC1)c1sc(=S)n2c1[nH]c(=O)c1ccccc12 | -4.7%
COc1cccc(CNc2ccc(S(N)(=O)=O)cc2)c1OC | 6.1%
COc1ccc(C(=O)Nc2ccc3c(c2)nc(CN2CCCC2)n3C)cc1 | 9.7%
N#Cc1cccc(N=Cc2c(O)ccc3ccccc23)c1 | 39.3%
Cc1ccc(NC(=S)NNC(=O)Cn2nc(C(F)F)cc2C(F)F)cc1 | -10%
CCOC(=O)c1ccc(N2C(=O)CC(N(C)CCc3ccc(OC)c(OC)c3)C2=O)cc1 (stereo unspecified) | 16.4%
CC(SCC(=O)Nc1ccc(S(=O)(=O)N2CCCCC2)cc1)C(=O)O (stereo unspecified) | 3.5%

SMILES | inhibition
CCOC(=O)c1cc2n(c1/N=C/N(C)C)-c1ccccc1C2=O | 55.7% (active)
OC(CNCc1ccccc1)Cn1ccc2ccccc21 (stereo unspecified) | -1.3%
COC(=O)C1=C(C)NC(C)=C([N+](=O)[O-])C1c1ccccc1C(F)(F)F (stereo unspecified) | -1.2%
CCOCCCNC(=O)CCC(=O)NNc1nc2ccccc2c2nc(C)nn12 | 57.5% (active)
CC1CCCN(Cc2c(O)ccc3c(=O)c(-c4nc5ccccc5s4)c(N)oc23)C1 (stereo unspecified) | 6.9%
COc1ccc(C2(O)CCN(C(=O)c3c(F)cccc3F)CC2)cc1 | 2.8%
CCOc1cc(Cl)c(NC(=O)c2ccco2)cc1OCC | 10.1%
O=c1[nH]n(-c2ccccc2)c(=O)c2ccccc12 | 6.7%
Cn1c(=Nc2ccc(N3CCOCC3)cc2)ccc2ccccc21 | 78.4% (active)
CCn1c(C)nc2cc(C(=O)N/N=C/c3cccc(OC)c3O)ccc21 | 5.6%
COC(=O)c1sc(NC(=O)c2cc(-c3ccccc3)nc3ccccc23)c(C#N)c1C | 5.2%
Cc1ccnn1CC(=O)N/N=C/c1ccc2c(c1)OCO2 | -2.6%
COc1cc(/C=c2\sc3nc(=O)c(-c4ccccc4)nn3c2=O)ccc1OCCC(C)C | -1.8%
CC(=O)c1c(OC(=O)c2ccco2)c2ccccc2n1C | 4%
Cc1ccc(N/C=C/C(=O)c2sc(-c3ccccc3)nc2C)cc1 | 14.3%
Cc1c(N=C2C=C(Br)C(=O)C(Br)=C2)c(=O)n(-c2ccccc2)n1C | 64.3% (active)
CCOC(=O)C1=C(C)Nc2ccccc2N=C1NC(=O)Cc1ccc(OC)cc1 | 1.1%
CN1CSC2=C(C#N)C(c3cccc(OCc4ccccc4)c3)CC(=O)N2C1 (stereo unspecified) | 29.7%
CCOC(=O)c1c(NC(=O)Nc2ccccc2)sc(C)c1C | 12.6%
COC(=O)c1cccc(-n2[nH]nnc2=S)c1 | 64.8% (active)
O=c1c(C/C=C/c2ccccc2)c(O)ccn1Cc1ccc(Cl)cc1Cl | 13.5%
Cc1cc(=O)c2ccccc2s1 | -2.5%

SMILES | inhibition
CC(=O)C1=C(c2ccccc2)NC(=S)NC1c1ccc(O)c(O)c1 (stereo unspecified) | 44.9%
O=C(COc1cccnc1[N+](=O)[O-])N1CCN(C(=O)c2ccco2)CC1 | 57.6% (active)
CC(=O)Nc1ccc(S(=O)(=O)c2ccc(C)cc2)cc1 | 10.7%
OCCC1CN(Cc2cnc(-c3cccc4ccccc34)nc2)CCN1C1CCCCC1 (stereo unspecified) | 13.3%
O=C(/C(=N/N=C/c1ccc(O)c(O)c1O)c1ccccc1)c1ccccc1 | 55.5% (active)
COc1cc(C(=S)N2CCN(c3ccccc3Cl)CC2)cc(O)c1O | 67.5% (active)
CC(=O)OCCCNc1cc(Sc2ccc(Cl)cc2)c2nonc2c1[N+](=O)[O-] | 30.1%
COc1ccc(-c2csc(Nc3ccc(C)cn3)n2)cc1 | -1.5%
O=C(NCC1CCCO1)c1ccccc1 (stereo unspecified) | 11.6%
CC(=O)Nc1nonc1NC(C)=O | 5.4%
Cc1cc2c(cc1C)CSC(c1c(O)ccc3ccccc13)SC2 | 21.9%
N#CCCn1cc(C(=O)O)c(-c2cc3ccccc3o2)n1 | -2.3%
O=C(CCc1ccccc1)OCC(=O)c1cccc([N+](=O)[O-])c1 | 3.7%
CCCN1C2CCCC1CC(NC(=S)Nc1cc(C)cc(C)c1)C2 (stereo unspecified) | 7.1%
CC(c1nc2ccccc2o1)N1C(=O)c2ccccc2C1=O (stereo unspecified) | 66.9% (active)
Oc1cccc(/C=N/NC(=S)NCCN2CCOCC2)c1O | 66.9% (active)
O=C(CSC1CC(=O)N(c2ccc(C(=O)O)cc2)C1=O)Nc1ccc(Cl)cc1 (stereo unspecified) | -7.6%
Cc1ccc(NS(=O)(=O)c2cc(C(=O)Nc3cccc(N(C)S(C)(=O)=O)c3)ccc2C)c(C)c1 | 5.7%
CCCCCn1c(SCC(=O)OC)nc2c1c(=O)[nH]c(=O)n2C | 0.2%
CCCn1cc(CN2CCC(Cc3ccccc3)(C(=O)OCC)CC2)c(C)n1 | 5.2%
COc1cc(C2NC(=O)NC(C)=C2C(=O)OC(C)C)ccc1OC(=O)c1ccco1 (stereo unspecified) | 1%
Cc1c(Br)c(=O)oc2c(Br)c(O)c(O)cc12 | 12.8%
